Data as given in the supplement of paper PMC10127200.
Where a name gives a salt, the structure may show the parent alone.

Columns and labels:
Assay in all cases: Euclidean distance of Cell Painting phenotypic profile (signed KS, 77 features) to DMSO centroid (dimensionless distance); 5 or 10 uM (library dependent); higher = stronger phenotypic change vs DMSO (phenoactivity)
Conditions in all cases: 48 h
[1] = test system: 786-O
In short: (§1)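 Phenoactivity is defined as the Euclidean distance from a compound profile to the median vehicle profile. Each profile comprised 77 Harmony features, scored as signed Kolmogorov-Smirnov statistics versus same-plate vehicle wells, then plate-position corrected, correlation-weighted and replicate-averaged at the top dose. Five cancer lines and one healthy fibroblast line were exposed to library compounds for 48 h at 10 or 5 uM (0.1% DMSO final).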

[2] = test system: A549
In short: as §1

[3] = test system: DU145
In short: as §1

[4] = test system: FB
In short: as §1

[5] = test system: HEPG2
In short: as §1

[6] = test system: OVCAR4
In short: as §1

| Compound | Euclidean distance [1] | Euclidean distance [2] | Euclidean distance [3] | Euclidean distance [4] | Euclidean distance [5] | Euclidean distance [6] |
| --- | --- | --- | --- | --- | --- | --- |
| COc1cc(OC)c(NC(=O)Nc2cc(C)on2)cc1Cl | 0.922 | 0.813 | 1.16 | 0.91 | 0.834 | 1.52 |
| COC(=O)C1=CO[C@@H](O[C@@H]2O[C@H](CO)[C@@H](O)[C@H](O)[C@H]2O)[C@@H]2C(CO)=CC[C@H]12 [Geniposide] | 0.724 | 0.87 | 1.03 | 0.949 | 0.616 | 1.23 |
| NC1=NCC2c3ccccc3Cc3ccccc3N12 (stereo not drawn) [Epinastine HCl] | 1.16 | 1.15 | 1.13 | 1.2 | 0.717 | 1.43 |
| O=C1[C@H](CC[C@H](O)c2ccc(F)cc2)[C@@H](c2ccc(O)cc2)N1c1ccc(F)cc1 [Ezetimibe] | 1.74 | 1 | 3.08 | 1.36 | 2.26 | 1.34 |
| CN(CCOc1ccc(CC2SC(=O)NC2=O)cc1)c1ccccn1 (stereo not drawn) [Rosiglitazone HCl] | 1.13 | 1.65 | 1.31 | 1.07 | 2.06 | 1.27 |
| CC(C)C[C@H](NC(=O)CNC(=O)[C@H](Cc1ccc(O)cc1)NC(=O)[C@H](CO)NC(=O)[C@H](Cc1c[nH]c2ccccc12)NC(=O)[C@H](Cc1cnc[nH]1)NC(=O)[C@@H]1CCC(=O)N1)C(=O)N[C@@H](CCCNC(=N)N)C(=O)N1CCC[C@H]1C(=O)NCC(N)=O [Gonadorelin Acetate] | 1.59 | 1.23 | 0.611 | 1.19 | 0.828 | 1.22 |
| OC(c1ccccc1)(c1ccccc1)C12CC[N+](CCOCc3ccccc3)(CC1)CC2 [Umeclidinium bromide] | 0.834 | 1.43 | 0.97 | 1.27 | 0.7 | 1.64 |
| CCCCc1nc(-c2ccc(OCCCN(CC)CC)cc2)cn1-c1ccc(Oc2ccc(Cl)cc2)cc1 [Azeliragon] | 6.58 | 4.65 | 0.73 | 3.3 | 1.05 | 1.71 |
| CC(=O)OCC(=O)[C@H]1CC[C@H]2[C@@H]3CCC4=CC(=O)CC[C@]4(C)[C@H]3CC[C@]12C [Deoxycorticosterone acetate] | 0.997 | 0.852 | 0.854 | 1.02 | 0.569 | 1.51 |
| C[C@@H](O)[C@H]1C(=O)N2C(C(=O)O)=C(S[C@@H]3CN[C@H](CNS(N)(=O)=O)C3)[C@H](C)[C@H]12 [Doripenem] | 0.636 | 0.801 | 0.812 | 1.15 | 0.434 | 1.45 |
| O=C(c1ccc(OCCN2CCCCC2)cc1)c1c(-c2ccc(O)cc2)sc2cc(O)ccc12 [Raloxifene] | 2.37 | 2.49 | 2.15 | 2.23 | 2.54 | 2.52 |
| COc1cc2c(cc1Cc1cccc(Cl)c1F)c(=O)c(C(=O)O)cn2[C@H](CO)C(C)C [Elvitegravir (GS-9137. JTK-303)] | 1.44 | 2.36 | 1.33 | 0.872 | 0.582 | 1.76 |
| Nc1ncn([C@H]2C[C@H](O)[C@@H](CO)O2)c(=O)n1 [Decitabine] | 1.92 | 1.42 | 1.18 | 1.43 | 1.56 | 1.55 |
| CS(=O)(=O)c1ccc(C(=O)Nc2ccc(Cl)c(-c3ccccn3)c2)c(Cl)c1 [Vismodegib (GDC-0449)] | 1.82 | 1.01 | 0.671 | 1 | 0.631 | 0.924 |
| OCCN1CCN(CC/C=C2/c3ccccc3Sc3ccc(C(F)(F)F)cc32)CC1 [Flupenthixol dihydrochloride] | 1.63 | 2.21 | 1.71 | 2.52 | 2.68 | 2.01 |
| COc1cc2c(Oc3ccc(NC(=O)C4(C(=O)Nc5ccc(F)cc5)CC4)cc3F)ccnc2cc1OCCCN1CCOCC1 | 1.39 | 2.06 | 1.35 | 1.52 | 0.94 | 3.97 |
| CC(=O)OCC1=C(C(=O)O)N2C(=O)[C@@H](NC(=O)CSc3ccncc3)[C@H]2SC1 [Cephapirin Benzathine] | 1.51 | 0.954 | 0.791 | 1.16 | 0.75 | 0.965 |
| CC1(C)[C@@H](O)CC[C@]2(C)[C@H]3C(=O)C=C4[C@@H]5C[C@@](C)(C(=O)O)CC[C@]5(C)CC[C@@]4(C)[C@]3(C)CC[C@@H]12 [Enoxolone] | 1.06 | 0.933 | 0.631 | 0.901 | 0.41 | 1.32 |
| c1cc(-c2cnn3cc(-c4ccc(N5CCNCC5)cc4)cnc23)c2cccnc2c1 | 5.15 | 5.05 | 4.45 | 6.55 | 5.9 | 6.68 |
| CN1CC(=O)N2[C@H](c3ccc4c(c3)OCO4)c3[nH]c4ccccc4c3C[C@@H]2C1=O [Tadalafil] | 1.16 | 0.906 | 0.404 | 0.948 | 0.78 | 1.22 |
| CN[C@H]1CN(c2ccc3c(=O)c(C(=O)O)cn(-c4nccs4)c3n2)C[C@@H]1OC [Voreloxin (SNS-595) hydrochloride] | 3.32 | 3.76 | 2.41 | 3.35 | 2.43 | 3.8 |
| CCOC(=O)N1CCC(=C2c3ccc(Cl)cc3CCc3cccnc32)CC1 [Loratadine] | 1.17 | 1.34 | 0.839 | 1.05 | 1.48 | 1.1 |
| Brc1c(NC2=NCCN2)ccc2nccnc12 [Brimonidine Tartrate] | 0.514 | 0.618 | 0.478 | 0.739 | 0.644 | 0.833 |
